In test [1] the target is ATPase family AAA domain-containing protein 5 (Homo sapiens) (UniProt Q96QE3). The experiment in a line: qHTS screen for small molecules that inhibit ELG1-dependent DNA repair in human embryonic kidney (HEK293T) cells expressing luciferase-tagged ELG1: Hit Confirmation using MMS Stimulated ELG1 (AID 624249). Further: nearly all actives have a fitted effect of over 60% in size. Further: potency means the concentration at half of the fitted maximal effect. The gist of the method:
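MMS-stimulated (10 µM final) ELG1-luc HEK293T cells; compound added ~5 h after plating at 2,000 cells/well; Amplight luminescence after 16 h; lower signal = inhibition.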
A general note: qHTS replaces the single test concentration by a dilution series.

In test [2] the target is Tumor susceptibility gene 101 protein (Homo sapiens) (UniProt Q99816). Kind of test: qHTS Assay for Iinhibitors of HIV-1 Budding by Blocking the Interaction of PTAP/TSG101: Hit Validation (AID 651600). Further: nearly all actives have a fitted effect of over 70% in size. Further: potency means the concentration at half of the fitted maximal effect. The gist of the method:
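Fluorescence polarization binding assay: Tsg101 binding domain (10 uM final) pre-dispensed with compounds, then FITC-labeled PTAP-motif peptide (50 nM final) added; 20 min at r.t. in HEPES pH 7.5 buffer with NaCl, Tween 20, EDTA, TCEP.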

Test [3] deals with ATPase family AAA domain-containing protein 5 (Homo sapiens) (UniProt Q96QE3). The experiment in a line: HTS assay for small molecules that inhibit ELG1-dependent DNA repair in human embryonic kidney (HEK293T) cells expressing luciferase-tagged ELG1: Hit Confirmation (AID 624248). Further: potency means the concentration at half of the fitted maximal effect; nearly all actives have a fitted effect of over 55% in size. The gist of the method:
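Suppression of ELG1-luciferase signal was read by ONE-Glo luminescence in HEK293T reporter cells after 16 h at 37 C co-treatment with compound and 5-fluorouridine as DNA-damaging agent.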

For test [4], the target named is Luciferin 4-monooxygenase (Photinus pyralis) (UniProt P08659). Kind of test: Biochemical firefly luciferase enzyme assay for NPC (AID 624030).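 Further: purified P. pyralis luciferase at 10 nM with luciferin and ATP substrate; 0% = DMSO and -100% = full luciferase inhibition by PTC124 control; nearly all actives have a fitted effect of over 70% in size.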 The gist of the method:
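Direct inhibition of firefly luciferase enzyme (10 nM final, 50 mM Tris Acetate) assessed by luminescence within 5 minutes. Percent activity scaled between DMSO and PTC124 positive control, with concentration-effect curves classified by fit quality and response.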

Test [5] addresses Cytochrome P450 3A4 (Homo sapiens) (UniProt P08684). Kind of test: qHTS Assay for Activators of Cytochrome P450 3A4 (AID 885). Further: nearly all actives have a fitted effect of over 65% in size. Summed up:
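CYP3A4 activity: Luciferin-PPXE O-dealkylation, 25uM substrate, 200mM KPO4, RT throughout. Read-out is luciferase luminescence; higher values reflect activation.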

The nature of test [6]: Confirmation and Secondary Assay for Modulators of Hemoglobin Beta Chain Splicing at IVS2 654 locus (AID 910).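 Further: HeLa cells stably carrying EGFP split by mutant beta-globin IVS2-654 intron; per-well total GFP intensity by laser scanning cytometry after 2-day treatment; % of control where 0% means no effect.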 Summed up: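 Readout: per-well total peak green fluorescence (488 nm ex, 500–520 nm em) from objects 5–250 µm, reflecting correct splicing of an EGFP-654 reporter. Compounds were applied for 2 days at 37 °C to overnight-plated HeLa EGFP-654 cells; controls were DMSO and 500 nM IVS2-654 PNA.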

A short description of test [7]: Confirmation and Secondary Assay for Modulators of Hemoglobin Beta Chain Splicing at IVS2 705 locus (AID 930).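 Further: HeLa cells stably expressing the EGFP-705 splicing reporter; GFP fluorescence per well restored by corrected splicing of the IVS2-705 intron in EGFP; % of control where 0% means no effect.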 Summed up: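 HeLa EGFP-705 reporter; 500 cells/well, o/n 37C 5% CO2; cpd 2 d; 488 ex/500-520 em laser scan; total peak GFP intensity/well. Ref: 500 nM […] antisense PNA.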
Test [8] can be described thus: Cell Proliferation Assay against the TMD8 Cell Line (AID 651645).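 Further: cells exposed to compound for 48 h before reading.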 Particulars: TMD8 DLBCL cell line proliferation/viability; at 46.1 µM (top of the series). The gist of the method: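 TMD8 ABC DLBCL cells, 500 per well in phenol red-free RPMI with 5% FBS, were treated with compound by pin transfer and incubated 48 hours at 37C, 5% CO2. Viability was read by CellTiter-Glo luminescence, normalised to DMSO (100%) and 9.2 uM bortezomib (0%).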

Test [9] can be described thus: Cell Proliferation Assay against the HBL1 Cell Line (AID 651646).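 Further: cells exposed to compound for 48 h before reading.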 Conditions: HBL1 DLBCL cells; at 46.1 µM (top of the series). Summed up:
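CellTiter-Glo luminescence after 48 h compound exposure at 37C gives percent activity, with DMSO as 100% and 9.2 uM bortezomib final as 0%. Cells: 500 log-phase HBL1 per well, RPMI plus 5% FBS.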

The target in test [10] is Tyrosine-protein kinase Yes (Homo sapiens) (UniProt P07947). The experiment in a line: qHTS for small molecule inhibitors of Yes1 kinase: Primary Screen (AID 686947).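 Further: plate controls were DMSO with enzyme for no effect and no-enzyme DMSO wells for full effect; nearly all actives have a fitted effect of over 60% in size.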 The gist of the method: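 In this qHTS format, inhibition is expressed relative to DMSO controls with enzyme (maximum) and without enzyme (minimum). The 60 min room-temperature reaction uses 0.1 mM ATP, with ADP detected by luminescence.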

Test [11] is described as follows: qHTS for small molecule inhibitors of Yes1 kinase: Counter Assay (AID 686950).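 Further: no kinase present so only ADP-Glo detection of a fixed ADP amount is tested; luminescence from ADP-Glo reporting ADP in a fixed ATP and ADP mixture; 0% = DMSO wells with ATP plus ADP and -100% = ATP-only wells without ADP.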 The gist of the method: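 ADP-Glo luminescence read after a 60 min room-temperature incubation of compound with an ATP/ADP mix (0.08 mM/0.02 mM) and no kinase, following a 20 min compound preincubation. Signal scaled between ATP+ADP (max) and 0.1 mM ATP-only (min) wells; Tris pH 7.5, Mg2+, DTT.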

The nature of test [12]: qHTS assay for small molecule agonists of the antioxidant response element (ARE) signaling pathway (AID 651741; active means well fitted activation curve with a large enough effect in the signal ratio; the % refers to the signal ratio; further: potency means the concentration at half of the fitted maximal effect). The gist of the method: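 Agonist activity is measured as ARE-driven beta-lactamase expression in a stable HepG2 reporter line, using 16 h compound treatment at 37 C and a FRET substrate fluorescence readout after 2 h.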
Test [13] is described as follows: qHTS assay for small molecule activators of the p53 signaling pathway (AID 651743; active means well fitted activation curve with a large enough effect in the signal ratio, not every such curve was filed as active; the % refers to the signal ratio; further: potency means the concentration at half of the fitted maximal effect). Particulars: HCT-116 p53RE-bla, beta-lactamase FRET ratio, 16 h; activation: stronger effect = higher value. The gist of the method: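 A beta-lactamase reporter under p53 response element control, stably carried by HCT-116 cells, reported pathway activation. Test compounds were applied for 16 hours at 37 C, and fluorescence was measured 2 hours after adding the B/G FRET substrate.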

Test [14] can be described thus: qHTS assay for small molecule activators of the nuclear factor-kappa B (NF-kB) signaling pathway (AID 651749; active means well fitted activation curve with a large enough effect in the signal ratio; the % refers to the signal ratio; further: potency means the concentration at half of the fitted maximal effect). Conditions: NF-kB-bla ME-180 cells, beta-lactamase FRET ratio, 16 h; activation: stronger effect = higher value. The gist of the method: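 FRET-based beta-lactamase detection in ME-180 cells reports NF-kB response-element-driven transcription following overnight (16 hr) compound treatment.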

Test [15] can be described thus: qHTS assay for environmental chemicals that activate the Aryl hydrocarbon Receptor (AhR) signaling pathway (AID 651777). Further: % of control where 0% means no effect; nearly all actives have a fitted effect of over 15% in size. Particulars: 1A2-DRE human hepatoma cells, luciferase, 24 h; activation: stronger effect = higher value. The gist of the method: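 1A2-DRE human hepatoma reporter line; 1,200 cells/well; cmpd or DMSO 24 h, 37 C/5% CO2; One-Glo 30 min RT; luciferase lum.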

Test [16] in a line: qHTS assay for small molecule agonists of the antioxidant response element (ARE) signaling pathway measured by Nrf2-dependant transcriptional activity (AID 720636; active means well fitted curve in the direction sought with a large enough effect in the repeat runs; an effect the other way counts as inactive or inconclusive;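 further: HepG2 cells with an ARE-driven luciferase reporter; % of control where 0% means no effect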). Summed up:
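Cells: ARE-luc HepG2 with Nrf2-responsive luciferase. Medium contained 1% dialyzed FBS. Compound exposure lasted 16 hr at 37 C and 5% CO2, followed by ONE-Glo luciferase detection.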

Test [17] in a line: qHTS assay for small molecule agonists of the antioxidant response element (ARE) signaling pathway measured by Nrf2-dependant transcriptional activity - cell viability counter screen (AID 720653; active means well fitted curve in the direction sought with a large enough effect in the repeat runs; an effect the other way counts as inactive or inconclusive; further: on the % scale 0 is the no-effect control and ±100 the full control effect). Particulars: ARE-bla HepG2 viability, CellTiter-Glo ATP luminescence, 16 h; max response: stronger effect = lower value. Summed up:
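Cytotoxicity counter screen: intracellular ATP quantified by CellTiter-Glo luminescence in the same ARE-bla HepG2 plates, after 16 h compound exposure and a 2 h beta-lactamase substrate step.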

A short description of test [18]: qHTS assay for cell viability of HEK293 cells (AID 743288). Further: on the % scale 0 is the no-effect control and ±100 the full control effect; nearly all actives have a fitted effect of over 50% in size. Conditions: ATP luminescence (CellTiter-Glo), 18 h; max response: stronger effect = lower value. The gist of the method: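 After 18 h compound exposure at 37 C, parental HEK293 cells (2,000/well) are lysed with CellTiter-Glo and luminescence is read following 30 min at room temperature.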
A short description of test [19]: qHTS assay for cell viability of the p53RE-bla HCT-116 cell line (AID 743292). Further: on the % scale 0 is the no-effect control and ±100 the full control effect; nearly all actives have a fitted effect of over 55% in size. Summed up:
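HCT-116 p53RE-bla cells seeded 4,000/well; 5 h at 37 C; compound (DMSO) added; 16 h at 37 C; CellTiter-Glo added, 30 min RT; luminescence read.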

For test [20], the target named is Nuclear receptor subfamily 1 group I member 2 (Rattus norvegicus) (UniProt Q9R1A7). The experiment in a line: qHTS assay for small molecule activators of the rat pregnane X receptor (rPXR) signaling pathway (AID 651751; call rule not given here; further: 0% is about no effect). Particulars: rPXR reporter cells, luciferase (One-Glo), 24 h.

Each structure is given as a SMILES string. Records with an inconclusive call do not appear. This is one part of the list. Activity calls are given as the source filed them. Unless noted, the call rests on the fitted dose curve; in most records, active means well fitted curve in the direction sought with a large enough effect; inconclusive means small, poorly fitted or top-dose-only effect, or another doubt; inactive means no such curve, though single readings can be large; an effect the other way counts as inactive or inconclusive.

Tumor susceptibility gene 101 protein (Homo sapiens), sequence (Q99816 whole entry, looked up, the tested form may be a part): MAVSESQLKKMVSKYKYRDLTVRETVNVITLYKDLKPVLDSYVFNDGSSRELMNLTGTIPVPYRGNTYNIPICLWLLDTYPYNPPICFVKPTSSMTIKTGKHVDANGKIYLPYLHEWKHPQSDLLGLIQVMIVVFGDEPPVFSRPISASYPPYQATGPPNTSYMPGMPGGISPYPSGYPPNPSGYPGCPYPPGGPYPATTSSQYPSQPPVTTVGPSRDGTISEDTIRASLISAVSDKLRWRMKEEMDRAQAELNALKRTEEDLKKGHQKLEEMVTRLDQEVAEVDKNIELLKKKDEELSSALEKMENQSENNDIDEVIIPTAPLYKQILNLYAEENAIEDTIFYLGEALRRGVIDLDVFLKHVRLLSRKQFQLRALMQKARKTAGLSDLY
ATPase family AAA domain-containing protein 5 (Homo sapiens), sequence (Q96QE3 whole entry, looked up, the tested form may be a part): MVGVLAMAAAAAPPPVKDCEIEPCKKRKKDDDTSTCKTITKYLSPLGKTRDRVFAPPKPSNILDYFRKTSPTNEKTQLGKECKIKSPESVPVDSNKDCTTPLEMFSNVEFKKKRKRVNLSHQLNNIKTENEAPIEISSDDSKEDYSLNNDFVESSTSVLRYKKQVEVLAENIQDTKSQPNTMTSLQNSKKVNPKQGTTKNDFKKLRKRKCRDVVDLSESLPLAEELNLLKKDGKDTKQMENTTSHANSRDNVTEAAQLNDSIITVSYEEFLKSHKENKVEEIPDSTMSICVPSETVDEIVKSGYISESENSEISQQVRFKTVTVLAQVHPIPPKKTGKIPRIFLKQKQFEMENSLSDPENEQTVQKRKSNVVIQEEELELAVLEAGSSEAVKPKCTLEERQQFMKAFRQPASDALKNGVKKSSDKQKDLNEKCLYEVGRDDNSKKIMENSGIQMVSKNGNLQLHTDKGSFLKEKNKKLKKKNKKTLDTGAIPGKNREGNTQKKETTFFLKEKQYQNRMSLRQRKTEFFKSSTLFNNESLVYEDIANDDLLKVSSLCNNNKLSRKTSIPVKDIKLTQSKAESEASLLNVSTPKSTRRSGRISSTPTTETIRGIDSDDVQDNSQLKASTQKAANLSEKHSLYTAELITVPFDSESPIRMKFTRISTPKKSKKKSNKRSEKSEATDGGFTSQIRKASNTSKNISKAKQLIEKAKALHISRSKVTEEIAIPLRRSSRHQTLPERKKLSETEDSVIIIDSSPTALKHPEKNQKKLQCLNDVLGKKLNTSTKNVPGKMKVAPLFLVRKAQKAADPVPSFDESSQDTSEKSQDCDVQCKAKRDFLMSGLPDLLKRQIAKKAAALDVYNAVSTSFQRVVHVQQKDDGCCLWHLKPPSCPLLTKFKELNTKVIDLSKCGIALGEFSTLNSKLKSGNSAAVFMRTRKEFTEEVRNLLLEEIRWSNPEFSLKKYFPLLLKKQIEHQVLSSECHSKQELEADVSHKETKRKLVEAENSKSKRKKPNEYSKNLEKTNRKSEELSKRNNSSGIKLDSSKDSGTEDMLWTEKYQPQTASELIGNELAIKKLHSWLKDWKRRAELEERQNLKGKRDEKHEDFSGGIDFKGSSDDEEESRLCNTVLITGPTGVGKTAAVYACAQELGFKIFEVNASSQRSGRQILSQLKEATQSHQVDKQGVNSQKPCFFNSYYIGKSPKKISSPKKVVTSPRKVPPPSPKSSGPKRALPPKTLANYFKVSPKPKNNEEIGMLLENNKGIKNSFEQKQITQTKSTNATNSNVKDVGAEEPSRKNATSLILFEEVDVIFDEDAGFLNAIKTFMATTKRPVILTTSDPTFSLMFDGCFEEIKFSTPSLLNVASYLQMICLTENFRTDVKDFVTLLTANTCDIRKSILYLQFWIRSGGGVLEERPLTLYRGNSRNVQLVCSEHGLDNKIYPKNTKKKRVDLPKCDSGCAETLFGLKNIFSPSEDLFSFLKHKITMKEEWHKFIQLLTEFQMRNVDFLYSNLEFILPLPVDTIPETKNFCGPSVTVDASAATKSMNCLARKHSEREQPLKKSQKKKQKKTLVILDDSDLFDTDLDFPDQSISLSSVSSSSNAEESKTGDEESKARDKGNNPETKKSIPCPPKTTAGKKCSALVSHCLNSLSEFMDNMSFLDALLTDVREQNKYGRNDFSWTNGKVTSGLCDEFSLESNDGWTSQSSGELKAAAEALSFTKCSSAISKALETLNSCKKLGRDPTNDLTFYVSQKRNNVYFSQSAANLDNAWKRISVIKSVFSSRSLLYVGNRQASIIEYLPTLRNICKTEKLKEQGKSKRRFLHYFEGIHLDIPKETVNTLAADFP
Luciferin 4-monooxygenase (Photinus pyralis), sequence (P08659 whole entry, looked up): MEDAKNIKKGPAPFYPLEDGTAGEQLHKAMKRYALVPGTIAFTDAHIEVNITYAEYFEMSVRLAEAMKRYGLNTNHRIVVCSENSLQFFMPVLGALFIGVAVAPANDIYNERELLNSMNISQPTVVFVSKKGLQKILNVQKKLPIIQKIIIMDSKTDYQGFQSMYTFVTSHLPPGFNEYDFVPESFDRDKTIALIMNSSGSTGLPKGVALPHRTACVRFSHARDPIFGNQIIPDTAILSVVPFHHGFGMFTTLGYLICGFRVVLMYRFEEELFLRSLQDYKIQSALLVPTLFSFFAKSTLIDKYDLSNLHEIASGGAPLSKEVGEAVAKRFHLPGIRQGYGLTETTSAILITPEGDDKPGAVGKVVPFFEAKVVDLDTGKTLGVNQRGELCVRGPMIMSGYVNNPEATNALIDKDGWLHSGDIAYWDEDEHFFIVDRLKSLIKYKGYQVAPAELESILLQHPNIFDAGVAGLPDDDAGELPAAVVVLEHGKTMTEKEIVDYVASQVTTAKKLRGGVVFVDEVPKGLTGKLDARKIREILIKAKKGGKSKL
Nuclear receptor subfamily 1 group I member 2 (Rattus norvegicus), sequence (Q9R1A7 whole entry, looked up): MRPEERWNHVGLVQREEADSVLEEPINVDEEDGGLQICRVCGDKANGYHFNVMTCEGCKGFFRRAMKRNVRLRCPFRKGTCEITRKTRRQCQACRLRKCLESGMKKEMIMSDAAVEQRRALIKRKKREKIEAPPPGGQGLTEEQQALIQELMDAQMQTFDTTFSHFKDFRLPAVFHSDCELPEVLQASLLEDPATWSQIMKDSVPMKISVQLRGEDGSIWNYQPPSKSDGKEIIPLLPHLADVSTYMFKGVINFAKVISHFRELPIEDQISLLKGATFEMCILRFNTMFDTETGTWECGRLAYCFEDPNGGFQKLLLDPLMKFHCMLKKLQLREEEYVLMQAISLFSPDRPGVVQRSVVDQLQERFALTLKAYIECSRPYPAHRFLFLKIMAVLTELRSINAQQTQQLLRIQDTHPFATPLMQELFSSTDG
Tyrosine-protein kinase Yes (Homo sapiens), sequence (P07947 whole entry, looked up): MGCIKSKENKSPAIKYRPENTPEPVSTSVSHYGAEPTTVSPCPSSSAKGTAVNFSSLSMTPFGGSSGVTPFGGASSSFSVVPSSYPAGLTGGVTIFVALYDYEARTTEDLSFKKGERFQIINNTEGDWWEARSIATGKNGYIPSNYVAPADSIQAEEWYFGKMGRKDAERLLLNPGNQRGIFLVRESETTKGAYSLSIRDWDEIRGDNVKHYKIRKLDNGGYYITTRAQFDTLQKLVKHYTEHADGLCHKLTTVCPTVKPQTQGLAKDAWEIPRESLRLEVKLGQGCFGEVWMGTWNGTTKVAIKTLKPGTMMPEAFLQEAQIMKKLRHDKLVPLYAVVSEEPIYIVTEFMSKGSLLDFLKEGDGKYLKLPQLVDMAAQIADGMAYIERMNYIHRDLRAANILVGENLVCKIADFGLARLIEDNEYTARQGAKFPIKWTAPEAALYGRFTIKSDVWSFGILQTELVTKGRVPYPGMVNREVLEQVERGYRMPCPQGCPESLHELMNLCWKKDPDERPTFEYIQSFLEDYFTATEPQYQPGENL
Cytochrome P450 3A4 (Homo sapiens), sequence (P08684 whole entry, looked up): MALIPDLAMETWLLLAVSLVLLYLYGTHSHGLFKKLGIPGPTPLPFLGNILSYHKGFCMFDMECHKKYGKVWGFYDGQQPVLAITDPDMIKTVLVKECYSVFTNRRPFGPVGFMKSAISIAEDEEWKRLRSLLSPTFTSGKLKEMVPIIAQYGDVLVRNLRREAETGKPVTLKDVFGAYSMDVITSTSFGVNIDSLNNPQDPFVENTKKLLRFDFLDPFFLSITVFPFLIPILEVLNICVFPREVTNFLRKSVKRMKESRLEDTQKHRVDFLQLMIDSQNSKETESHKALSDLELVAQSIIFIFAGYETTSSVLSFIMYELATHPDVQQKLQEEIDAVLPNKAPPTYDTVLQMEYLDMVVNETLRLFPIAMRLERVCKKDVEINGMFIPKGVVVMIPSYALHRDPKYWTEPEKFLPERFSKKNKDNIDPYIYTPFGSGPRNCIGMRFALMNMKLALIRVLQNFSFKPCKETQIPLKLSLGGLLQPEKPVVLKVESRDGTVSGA

Turning to `COc1ccc(NC(=O)C2CCC(CNc3c(N4CCCCC4)c(=O)c3=O)CC2)c(OC)c1` (stereo not drawn), the Potency result in test [1] was “inactive”.

As to `CC(C)(CNC(=O)c1ccc(Cl)c(S(=O)(=O)N2CCc3ccccc3C2)c1)N1CCOCC1`, the Potency in test [1] was 1.58 µM (active).

For the compound `Cc1ccccc1-c1ccc(/C=C2/SC(N3CCOCC3)=NC2=O)o1`, the Potency result in test [2] was “inactive”.

With `CN(C)c1ccnc2sc3c(=O)n(Cc4ccccc4)cnc3c12`, in test [3], the Potency was 4.45 µM (active).

Turning to `NC(=O)c1sc2nc3c(c(-c4ccccc4)c2c1N)CCC3`, the Potency in [3] was 1.77 µM (active); in test [1], 7.05 µM (active).

In the case of `O=C(CCN1C(=O)/C(=C/c2ccco2)SC1=S)Nc1ccc(O)cc1C(=O)O`, in test [2], the Potency entry is “inactive”.

On to `COc1ccc(CSc2nc(N3CCOCC3)c3c(c2C#N)CC(C)(C)OC3)cc1`, for which the Potency in [3] was 0.889 µM (active). Further, the Potency entry in [1] was “inactive”.

With `COc1ccc(CNc2ncnc3ccccc23)cc1`, the Potency in test [1] is 1.58 µM (active).

In the case of `CCc1ccc(N(CC)c2ncnc3nc[nH]c23)cc1`, the Potency in test [3] is 4.99 µM (active); in test [1] it was 17.7 µM (active).

On to `CCC[C@]1(CCc2ccccc2)CC(O)=C([C@H](CC)c2cccc(NS(=O)(=O)c3ccc(C(F)(F)F)cn3)c2)C(=O)O1`, for which the Potency entry in test [4] was “inactive”.

On to `O=C(CO)NCCCOc1cccc(CN2CCCCC2)c1`, for which the Potency entry in [4] was “inactive”.

Turning to `Clc1ccc2nc(-c3ccccc3)nc(C(Cl)Cl)c2c1`, the Potency in test [3] was 3.53 µM (active); in test [1], 2.23 µM (active).

Take `Cc1ccc(Nc2nc(N3CCOCC3)nc(N3CCOCC3)n2)cc1Cl`: in test [3], the Potency is 1.99 µM (active).

As for `Cc1ccc(N(Cc2ccc(C(=O)Nc3ccccc3C(=O)NCc3ccco3)cc2)S(C)(=O)=O)cc1C`, the Potency in test [3] was 6.28 µM (active).

Take `O=C(Nc1nc2c(s1)CN(Cc1ccccc1)CC2)c1cccc(S(=O)(=O)N2CCc3ccccc32)c1`: the Potency result in [2] was “inactive”.

Take `Nc1nnc(SCC(=O)Nc2ccc3nc(SCC(=O)Nc4ccccc4)sc3c2)s1`: the Potency was 0.888 µM (active) in test [3] and 4.99 µM (active) in test [1].

Take `CC(=O)C[C@H]1[C@H](O[C@H]2[C@H](OC(C)C(=O)N[C@@H](C)C(=O)N[C@H](CCC(=O)N[C@@H](CCCCN)C(=O)N[C@H](C)C(=O)O)C(N)=O)[C@@H](NC(=O)O)C(O)O[C@@H]2CO)O[C@H](CO)[C@@H](O)[C@@H]1O` (stereo partly drawn): in [4], the Potency entry was “inactive”.

Take `CC(=O)n1c(C=Nc2ccc(Cl)cc2)c(O)c2ccccc21`: the Potency in test [2] is 16.3 µM (active).

Take `CN(CC1CCCO1)S(=O)(=O)c1ccc(C(=O)Nc2ccc(F)cc2)cc1` (stereo not drawn): the Potency in [3] is 9.96 µM (active); in test [1], 22.3 µM (active).

In the case of `Cc1cc(Nc2cccc(Cl)c2C)n2ncnc2n1`, the Potency entry in [2] is “inactive”.

As for `CCC(=O)OCC(=O)C1(OC(=O)CC)C(C)CC2C3CCC4=CC(=O)C=CC4(C)C3(Cl)C(O)CC21C` (stereo not drawn), the Potency entry in test [5] and in test [4] was “inactive” in each case. Besides, the outcome in test [6] and in test [7] was inactive.

For `OCCCNc1nccc(-c2cc(Nc3cccc(Cl)c3)ncn2)n1`, the values for the Potency in [3] and in test [1] were 0.792 µM (active) and 0.629 µM (active), respectively.

As for `COc1cc(-c2cc(-c3ccc(N)cc3)[nH]c(=O)c2C#N)cc(OC)c1OC`, in test [2], the Potency result is “inactive”.

For the compound `CCOC(=O)[C@H](CCc1ccccc1)NC(C)C(=O)N1CC2(CC1C(=O)O)SCCS2` (stereo partly drawn), in test [4], the Potency entry was “inactive”.

As for `O=C(CN1C(=O)NC(Cc2c[nH]c3ccccc23)C1=O)Nc1ccccc1C(F)(F)F` (stereo not drawn), the Potency entry in test [2] was “inactive”.

Regarding `Cc1ccc(C)c(S(=O)(=O)N2CCN(c3ncnc4sccc34)CC2)c1`, the results for the Potency in [3] and in test [1] were 4.99 µM (active) and 2.81 µM (active), respectively.

As for `Cc1cc2oc(=O)cc(CN3CCN(S(=O)(=O)c4cccs4)CC3)c2cc1C(C)C`, the Potency in test [3] is 3.53 µM (active); in [1] it was 8.88 µM (active).

On to `OC[C@H]1O[C@H](OC/C=C/c2ccccc2)[C@H](O)[C@@H](O)[C@@H]1O`, for which, in [4], the Potency entry was “inactive”.

Take `C=C1C(=C/C=C2\CCC[C@]3(C)[C@@H]([C@H](C)/C=C/[C@H](C)C(C)C)CC[C@@H]23)C[C@@H](O)C[C@@H]1O`: in test [8], the viability (% of control) is -0.788%. In addition, in test [9], the viability, percent of control was -0.446%. Also, the Potency result in test [10] is “inactive”. Besides, the compound was classed as inactive in [11].

With `c1cc2ccc3ccc4ccc5cccc6c(c1)c2c3c4c56`, the Potency in test [12] was 21.7 µM (active); in [13], 35.5 µM (active); in test [14], 39.8 µM (active). Besides, in [15], the activation is 6.27% (inactive). The Potency result in test [16] and in [19] was “inactive” each time. Besides, the max response was -17.1% (inactive) in [17], -3.62% (inactive) in [18] and 0.241% (inactive) in test [20].
